Assay results: ChEMBL document CHEMBL3988442, “University of Dundee, Small-Polar-MMV Screening Library” (2021)
Among all 48,000 compounds or so, about 13,000 (27%) showed an effect of 50% or more. The list shows a part of the results.

These compounds were tested on Wolbachia pipientis (assay: Anti-Wolbachia Cell-Based Screen). Conditions: 5 µM.
Assay type: functional
Parameters: scale not given: in the data most compounds retested in dose-response had high values

| Compound | Percent Effect |
| --- | --- |
| Cc1[nH]ccc1C(=O)N1CCC(c2nnc(Cn3cccn3)n2C)CC1 | -8.959% |
| O=C(O)c1cc(C2=CCCCC2)cc(S(=O)(=O)NCc2ccccn2)c1 | -10.69% |
| Cc1ccc(N2CCCC(N(C)Cc3ccccn3)C2)nn1 (stereo not drawn) | 1.725% |
| Cc1sc2nc(C(F)(F)F)nc(N3CCCN(C)CC3)c2c1C | 3.641% |
| O=S(=O)(CCCNC1CCc2ncnn2C1)c1ccccc1 (stereo not drawn) | 113.7% |
| CCN(CC(=O)NC)C(=O)Cc1nc(-c2ccco2)oc1C | -1.768% |
| N#Cc1ccnc(N2CCN(Cc3cccc(F)c3)CC2)c1 | 16.74% |
| CNS(=O)(=O)Cc1cccc(CNc2ccc(Cl)cn2)c1 | 7.116% |
| Cl.Cl.O=C(NCc1cncc2c1CCN(CC1CCOC1)C2)c1ccno1 (stereo not drawn) | 2.196% |
| Cc1cccc(-c2[nH]ncc2CNCC2CCN(CC(C)O)CC2)c1 (stereo not drawn) | -2.172% |
| Cc1cccc(-c2nc(CNC3CCc4nc(C)nn4C3)no2)c1 (stereo not drawn) | 111% |
| Cc1cc(C)n(CC2CCCN2C(=O)Cc2c(C)noc2C)n1 (stereo not drawn) | 2.87% |
| COc1ccccc1C(C)NC(=O)N1CCN(Cc2ccc(Br)s2)CC1 (stereo not drawn) | 3.107% |
| CC(=O)Nc1ccc(S(=O)(=O)N2CCOC(Cn3ccnc3)C2)cc1 (stereo not drawn) | 127.1% |
| O=C1N(Cc2ccccc2F)CCCC12CCN(C1CCSCC1)C2 (stereo not drawn) | -13.98% |
| CCC(=O)NCC(Cc1cccc(F)c1)n1cccc1 (stereo not drawn) | -1.872% |
| Cc1cc(CNC(=O)c2cc(NC(=O)C(C)C)ccc2Cl)no1 | 18.73% |
| O=C(O)C(F)(F)F.O=C1CC(c2ccncc2)C2(CCN(C(=O)NC3CC3)CC2)N1 (stereo not drawn) | -11.64% |
| O=C1c2cc(Br)cc(Br)c2OCC1(CN1CCCC1)CN1CCCC1 | 108.8% |
| CC(C)c1nc(NC(=O)CCCn2cccc2)n(C)n1 | -8.102% |
| CC(C)Oc1cccc(CC(=O)N(CC(N)=O)C2CCCC2)c1 | -6.842% |

| Compound | Percent Effect |
| --- | --- |
| COc1ncc(CN(C)C2CCN(C(C)C)CC2)cn1 | 134.1% |
| CC(=O)c1cc(CC(=O)NCc2c(F)cccc2F)cs1 | -9.682% |
| CCn1cc(CN2CC3CCCN3C[C@H]2C)c(C)n1 (stereo partly drawn) | -10.13% |
| O=C(O)c1ccnc(-c2ccnc(NCCc3cscn3)n2)c1 | 6.299% |
| Cc1cccc(C(C(=O)N(C)Cc2ccco2)N(C)C)c1 (stereo not drawn) | 9.844% |
| O=C(NCCNc1cc(N2CCCC2)cnn1)Nc1ccccc1F | 106.6% |
| O=C(Cc1cccc(F)c1F)NS(=O)(=O)c1cncc(Cl)c1 | -8.127% |
| c1cncc(OCCNC2Cc3ccccc3C2)c1 | 2.244% |
| Cc1nnsc1C(=O)N1CCC2(CC1)c1nc[nH]c1CCN2CC(C)C | -5.32% |
| CC(C)(C)C(=O)N1C[C@@H](F)[C@@H](OCc2nc3ncccc3[nH]2)C1 | -11.47% |
| Cc1ccc2c(c1)OCCCC2NCc1nccn1CC(C)C (stereo not drawn) | -15.26% |
| CCCc1cc(CNC(=O)Cc2cc(C)no2)on1 | 0.033% |
| Cc1nc(C2CCN(C(=O)c3ccnn3C)CC2)c2sccn12 | 90.51% |
| O=C(O)C(F)(F)F.O=C(O)C(F)(F)F.c1ccc(OC2COC3(CCN(CC4CC4)CC3)C2)nc1 (stereo not drawn) | -30.37% |
| CCc1ccc(CN(C)Cc2nc(-c3cnccn3)no2)nc1 | 12.77% |
| CCNC(=O)[C@@H]1C[C@@H](NC(=O)c2cc(C)on2)CN1Cc1ccccn1 | 121.6% |
| CCOc1cc2c(cc1CCC(=O)O)CCC2 | -9.267% |
| CCN1CCN(C2CCN(Cc3nnc(C4CC4)o3)CC2)C1=O | 80.84% |
| COCCN1C[C@@H](C(=O)O)[C@H](c2ccccc2C)C1 | -9.465% |
| O=C(NCC1CC1)C1CN(C(=O)c2ccnnc2)CC12CCOCC2 (stereo not drawn) | -9.874% |
| CC(C)N(C(=O)Cn1c(-c2ccco2)cc2cccnc21)C(C)C.Cl | 129.4% |

| Compound | Percent Effect |
| --- | --- |
| CN1CCCC1(CCCc1cccnc1)C(=O)NCc1nccn1C (stereo not drawn) | 97.51% |
| CCCC(=O)N1CC[C@@H]2[C@H](CC1)N(Cc1cccc(C)n1)CCS2(=O)=O.O=C(O)C(F)(F)F | 0.2499% |
| CCN1CCN(C(=O)c2csnn2)c2ccccc21 | 3.89% |
| Cc1cnn(CC2CCCN2Cc2cc(=O)n3c(C)csc3n2)c1 (stereo not drawn) | 1.323% |
| O=C(CCn1ccccc1=O)N1CCN(Cc2cccc(Cl)c2)CC1 | -6.995% |
| CC1=N[C@@]2(CC[C@@H]3CN(C(=O)NC(C)C)C[C@@H]32)C(=O)N1CC(C)C | 1.346% |
| Cc1ncc(C(=O)N2C[C@H](CO)C[C@H](CN3CCOCC3)C2)c(=O)[nH]1 | -13.12% |
| O=C(O)C(F)(F)F.O=C(c1cc[nH]n1)N1CCC(F)(F)C2(CCN(c3ccccn3)C2)C1 (stereo not drawn) | -20.89% |
| CC(C)=CCC1(CO)CCCN(Cc2cnc(N3CCOCC3)nc2)C1 (stereo not drawn) | -21.22% |
| CSc1ccc(CNC2CCCc3c2cnn3C)cc1.Cl (stereo not drawn) | 78.82% |
| COC(CNC(=O)c1cn(C)nn1)c1ccc(C)s1 (stereo not drawn) | -8.016% |
| Cc1ccc(CNCc2cccc3cn[nH]c23)c(OC2CCOC2)c1 (stereo not drawn) | 1.328% |
| Cc1nc(CN(C)C2CCN(CC(=O)NC3CCOCC3)C2)no1 (stereo not drawn) | -6.239% |
| CCN1CCN(C[C@@H]2CN(c3ncccc3C(F)(F)F)C[C@@H]2CO)CC1 | -2.806% |
| COc1cccc(OC)c1OCCN1C(=O)CCNC1=O | 70.56% |
| COc1ccc2nc(C[C@@H]3C[C@@H](C(C)C)[C@H](CN(C)C)C=C3C)[nH]c2n1 | -3.892% |
| CN(CCCc1cnn(C)c1)C(=O)C1CCN(C(=O)C2CCC2)CC1 | 14.43% |
| CC1CCN(c2ncc(C#N)c(N)n2)CC1 | 102.6% |
| CC(C)NC(=O)NCCCc1cc(N)n(-c2ccccc2)n1 | -14.76% |
| O=C(O)C(F)(F)F.O=C(O)C(F)(F)F.O=C1COC2(CCN(Cc3ccncc3)CC2)CN1c1ccccc1 | 106.6% |
| CNc1ncc(-c2ccc(NC(=O)[C@@H]3CCCCN3)cc2)cn1 | 112.9% |
